The source of these data is PubChem BioAssay (NCI).

Molecules are shown by their SMILES. This is part of a sample that, as a whole, favours compounds with a hit. Of some 83,000 tested, about 20% had one in any assay.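 Cells were grown in 96-well plates and exposed to the test compound at a single concentration for 48 hours; results are reported as percent growth, with values below 10 considered active.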 Values without a mark were called inactive. Active and inactive are the calls of the source.

Among the test systems are EKVX NSCLC; SN12C renal; UO-31 renal; TK-10 renal; ACHN renal; CAKI-1 renal; CCRF-CEM leukemia; MOLT-4 leukemia; SR leukemia; A498 renal.
Holding throughout (test): NCI-60 one-dose screen, 48 h (100 = growth as untreated, 0 = no growth, -100 = all killed)
Holding throughout (settings): 10 µM unless noted

As to `COC(=O)c1c2c(c(C)[n+]([O-])c1C)C(=O)C=C(NCc1ccc(F)c(F)c1)C2=O`, the growth in the assay with EKVX NSCLC was -82.1% (active); in the assay with SN12C renal it was -93.7% (active); in the assay with UO-31 renal, -71.5% (active); in the assay with TK-10 renal, 3.98% (active); with ACHN renal it was -78.2% (active); with CAKI-1 renal it was -10.6% (active). The growth in the assay with CCRF-CEM leukemia was 5.3% (active); in the assay on MOLT-4 leukemia it was -26.5% (active); in the assay on SR leukemia, 10.5%.
As to `c1ccc2c(c1)oc1cc3sccc3nc12`, the growth is 101% in the assay on EKVX NSCLC; 93% with SN12C renal; 66.6% with UO-31 renal; 135% in the assay on TK-10 renal; 99.5% with ACHN renal; 78% in the assay on CAKI-1 renal. In addition, the growth is 100% in the assay on CCRF-CEM leukemia, 97.7% with MOLT-4 leukemia and 96.5% in the assay with SR leukemia.
As to `COc1ccc(/C=c2\sc3n(c2=O)NC2C(N=3)N(C)C(=O)N2C)cc1` (stereo unspecified), the growth is 98.4% with EKVX NSCLC; 101% in the assay on SN12C renal; 77.6% with UO-31 renal; 112% in the assay with TK-10 renal; 105% in the assay on ACHN renal; 85% in the assay on CAKI-1 renal. Further, the growth in the assay with CCRF-CEM leukemia is 95.7%; in the assay with MOLT-4 leukemia, 102%; in the assay with SR leukemia it was 86.8%.
`O=C(Nc1ncc(Cc2cccc(C(F)(F)F)c2)s1)C1COc2ccccc2O1` (stereo unspecified): the growth in the assay on EKVX NSCLC is 75.5%; with SN12C renal, 88.8%; in the assay on UO-31 renal, 73.7%; in the assay on TK-10 renal, 97.1%; in the assay with CAKI-1 renal, 84.2%; in the assay with A498 renal it was 106%. Further, the results for the growth with CCRF-CEM leukemia, with MOLT-4 leukemia and with SR leukemia were 86.7%, 80.2% and 106%, respectively.
As for `Nc1no[n+]([O-])c1-c1nnc2c(n1)-c1ccccc1C2=O`, the growth in the assay with EKVX NSCLC was 63.8%; with SN12C renal, 15.6%; in the assay on UO-31 renal, 37%; in the assay with TK-10 renal, 151%; with CAKI-1 renal it was 72.4%; with A498 renal, 91%. Besides, the growth with CCRF-CEM leukemia was 35.5%; with MOLT-4 leukemia, 5.49% (active); in the assay with SR leukemia, 3.68% (active).
Regarding `CC[C@]1(O)C[C@@H]2CN(CCc3c([nH]c4ccccc34)[C@@](C(=O)OC)(c3cc4c(cc3OC)N(C)[C@H]3[C@@](O)(C(=O)OC)[C@H](OC(=O)CCCBr)[C@]5(CC)C=CCN6CC[C@]43[C@@H]65)C2)C1`, the growth in the assay on EKVX NSCLC is 31%; in the assay on SN12C renal it was 23.9%; in the assay with UO-31 renal, 37.7%; in the assay with TK-10 renal, 46.5%; in the assay with CAKI-1 renal, 9.84% (active); in the assay with A498 renal, -1.7% (active). Moreover, the growth in the assay with CCRF-CEM leukemia is 6.76% (active); in the assay on MOLT-4 leukemia, 17.3%.
As to `COc1ccc(CCN2C(=O)/C(=C/c3ccc(C4Oc5ccccc5C5CC(c6cccc(OC)c6)=NN54)cc3)SC2=S)cc1` (stereo unspecified), the growth in the assay with EKVX NSCLC was 94.4%; in the assay with SN12C renal, 101%; in the assay with UO-31 renal it was 82%; in the assay with TK-10 renal it was 103%; in the assay on CAKI-1 renal, 95.7%; in the assay with A498 renal it was 106%. Moreover, the values for the growth with CCRF-CEM leukemia, in the assay with MOLT-4 leukemia and in the assay on SR leukemia were 98.8%, 104% and 115%, respectively.
On to `CCCCN1CCN(c2ccc3nc(-c4ccc5nc(-c6ccc(OCC)cc6)[nH]c5c4)[nH]c3c2)CC1`, for which the growth in the assay on EKVX NSCLC is 92.9%; with SN12C renal, 76.9%; with UO-31 renal it was 100%; in the assay on TK-10 renal, 86.8%; in the assay with ACHN renal it was 63.9%; in the assay on CAKI-1 renal, 51.2%. Besides, the growth with CCRF-CEM leukemia is 20.5%; in the assay with MOLT-4 leukemia, 56.9%; in the assay on SR leukemia, -1.98% (active).
`Cc1ccccc1CNC(=O)C1CN(c2ccc(Cl)cc2)N(c2ccc(Cl)cc2)C1=O` (stereo unspecified): the growth in the assay on EKVX NSCLC was 91.8%; with SN12C renal it was 90.8%; in the assay with UO-31 renal, 64.1%; with TK-10 renal, 91.3%; in the assay on CAKI-1 renal, 71.6%; in the assay on A498 renal, 86.2%. In addition, the growth in the assay on CCRF-CEM leukemia is 84.3%; with MOLT-4 leukemia, 81.1%; in the assay on SR leukemia, 59.8%.
In the case of `COc1cc(/C(C#N)=C/c2nc3c(N4CCOCC4)nc(Cl)nc3n2C)cc(OC)c1OC`, the growth was 35.2% with EKVX NSCLC; 14.9% with SN12C renal; -1.84% (active) in the assay with UO-31 renal; 50.5% in the assay with TK-10 renal; 6.49% (active) with CAKI-1 renal; -28.1% (active) in the assay with A498 renal. For the same molecule, the growth in the assay on CCRF-CEM leukemia was 14.4%; in the assay with MOLT-4 leukemia, 9.93% (active); in the assay with SR leukemia, 27.9%.
In the case of `Cc1cccc2c(=O)c3c(sc12)c(NCCN)nc1ccccc13`, the growth with EKVX NSCLC is -0.232% (active); in the assay on SN12C renal, -75.8% (active); in the assay with UO-31 renal, -77.1% (active); in the assay on TK-10 renal it was -73.7% (active); in the assay on ACHN renal, -97.6% (active); in the assay with CAKI-1 renal it was -58.4% (active). The growth in the assay on CCRF-CEM leukemia is -34.5% (active); with MOLT-4 leukemia, -59% (active); with SR leukemia, -28.3% (active).
In the case of `CCn1c(Cc2ccccc2Nc2c(Cl)cccc2Cl)nnc1SCC(=O)NN1C(=O)/C(=C/c2cccc(OC)c2OC)SC1=S`, the growth with EKVX NSCLC was 93.2%; in the assay with SN12C renal, 95%; with UO-31 renal, 77.3%; in the assay with TK-10 renal, 108%; in the assay on CAKI-1 renal, 94.1%; in the assay with A498 renal, 103%. Also, the growth is 96.6% in the assay on CCRF-CEM leukemia, 95.8% in the assay with MOLT-4 leukemia and 102% with SR leukemia.
Regarding `Nc1ccc(-c2ccc(-c3ccccc3N)c3[nH]c4ccccc4c23)cc1`, the growth in the assay on EKVX NSCLC is 34.9%; in the assay with SN12C renal, 32.7%; in the assay with UO-31 renal, 22.5%; with TK-10 renal, 23.8%; with CAKI-1 renal, 25.4%; in the assay on A498 renal, 20.6%. The growth with CCRF-CEM leukemia is 13%; with MOLT-4 leukemia, 22%; with SR leukemia, 19.6%.
